Read-out in experiment [1]: Vascular endothelial growth factor receptor 2 (Homo sapiens) (UniProt P35968)
Description: BSK_4H_VEGFRII: BioMAP Diversity Plus: 4H Assay for Vascular endothelial growth factor receptor 2 (VEGFR2) Biomarker Activity (AID 2283031).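 On AC50: cell-surface VEGFR2 protein level quantified by ELISA.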 To be noted: primary human endothelial cells (HUVEC); actives raise or lower the signal. The method in brief: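 ELISA read-out of VEGFRII in primary human umbilical vein endothelium, taken 24 h after chemical treatment. Responses are expressed relative to DMSO, with bidirectional fitting.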

Read-out in experiment [2]: Human Leukocyte Antigen - DR isotype (HLADR), HLA-DRA (gene 3122)
Description: BSK_BE3C_HLADR: BioMAP Diversity Plus: BE3C Assay for Human Leukocyte Antigen - DR isotype (HLADR) Biomarker Activity (AID 2283032). Particulars: primary human bronchial epithelial cells; actives raise or lower the signal. Put shortly: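 ELISA read-out of HLA-DR on human lung bronchial epithelial primary cells, measured 24 h post-dosing. Both increases and decreases were scored relative to DMSO vehicle.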

Read-out in experiment [3]: Vascular cell adhesion molecule 1 (VCAM1), VCAM1 (gene 7412)
Briefly: BSK_4H_VCAM1: BioMAP Diversity Plus: 4H Assay for Vascular cell adhesion molecule 1 (VCAM1) Biomarker Activity (AID 2283033).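 On outcome: cell-surface VCAM-1 protein measured by ELISA.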 To be noted: primary human endothelial cells (HUVEC); actives raise or lower the signal. The method in brief:
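ELISA read-out of VCAM-1 on human umbilical vein endothelium 24 hours after chemical dosing; gain or loss of signal was fitted relative to DMSO, with sulforhodamine B staining of parallel cultures flagging overt cytotoxicity.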

Read-out in experiment [4]: Interferon-gamma inducible Protein 10 (IP10), CXCL10 (gene 3627)
Description: BSK_BE3C_IP10: BioMAP Diversity Plus: BE3C Assay for Interferon-gamma inducible Protein 10 (IP10) Biomarker Activity (AID 2283034). Particulars: primary human bronchial epithelial cells; actives raise or lower the signal. Put shortly:
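Chemical is dosed onto human lung bronchial epithelial primary cells, cultures are incubated 24 h, and IP-10 is then quantified by ELISA. Gain or loss of signal is fitted in both directions relative to DMSO.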

Read-out in experiment [5]: Monokine induced gamma interferon (MIG), CXCL9 (gene 4283)
Briefly: BSK_BE3C_MIG: BioMAP Diversity Plus: BE3C Assay for Monokine induced gamma interferon (MIG) Biomarker Activity (AID 2283035).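 On outcome: MIG protein measured by ELISA in BE3C cultures after 24 h of dosing.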 To be noted: primary human bronchial epithelial cells; actives raise or lower the signal. Put shortly:
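ELISA read-out of MIG in human lung bronchial epithelial primary cultures, 24 h post-dosing. Bidirectional curve fit vs DMSO baseline.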

Read-out in experiment [6]: Transforming growth factor beta 1 (TGFb1), TGFB1 (gene 7040)
Briefly: BSK_BE3C_TGFb1: BioMAP Diversity Plus: BE3C Assay for Transforming growth factor beta 1 (TGFb1) Biomarker Activity (AID 2283036;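 on outcome: TGF-b1 protein level measured by ELISA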). To be noted: primary human bronchial epithelial cells; actives raise or lower the signal. The method in brief:
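Primary human lung bronchial epithelial cells; compound exposure 24 h; TGF-b1 by ELISA; bidirectional fit, DMSO baseline. Parallel SRB total-protein staining for cytotoxicity.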

Read-out in experiment [7]: Plasminogen activator inhibitor-1 (PAI1), SERPINE1 (gene 5054)
Description: BSK_BE3C_PAI1: BioMAP Diversity Plus: BE3C Assay for Plasminogen activator inhibitor-1 (PAI1) Biomarker Activity (AID 2283037). Particulars: primary human bronchial epithelial cells; actives raise or lower the signal. The method in brief: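 Primary human lung bronchial epithelial cells; chemical dosing; 24 h; PAI-1 measured by ELISA; bidirectional fit referenced to DMSO as negative control.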

Read-out in experiment [8]: urokinase plasminogen activator (uPA), PLAU (gene 5328)
Briefly: BSK_BE3C_uPA: BioMAP Diversity Plus: BE3C Assay for urokinase plasminogen activator (uPA) Biomarker Activity (AID 2283038).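 On outcome: uPA protein level quantified by ELISA in cell cultures; uPA read one day after compound addition.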 To be noted: primary human bronchial epithelial cells; actives raise or lower the signal. The method in brief:
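Bronchial epithelial cells (human, primary); chemical 24 h; uPA by ELISA; bidirectional fit vs DMSO. SRB (0.1%, after 10% TCA fixation, 560 nm) in parallel cultures for cytotoxicity.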

Read-out in experiment [9]: Urokinase-type plasminogen activator receptor (uPAR), PLAUR (gene 5329)
Briefly: BSK_BE3C_uPAR: BioMAP Diversity Plus: BE3C Assay for Urokinase-type plasminogen activator receptor (uPAR) Biomarker Activity (AID 2283039).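 On outcome: uPAR protein level measured by ELISA on the cells; cells exposed to compound for one day before measurement.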 To be noted: primary human bronchial epithelial cells; actives raise or lower the signal. Put shortly:
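Human bronchial epithelial primary cells; chemical exposure 24 h; uPAR by ELISA; bidirectional fit vs DMSO control.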

Read-out in experiment [10]: Interleukin-6 (IL6), IL6 (gene 3569)
Briefly: BSK_CASM3C_IL6: BioMAP Diversity Plus: CASM3C Assay for Interleukin-6 (IL6) Biomarker Activity for (AID 2283040). To be noted: primary human coronary artery smooth muscle cells; actives raise or lower the signal.

Read-out in experiment [11]: Tissue plasminogen activator (tPA), PLAT (gene 5327)
Description: BSK_BE3C_tPA: BioMAP Diversity Plus: BE3C Assay for Tissue plasminogen activator (tPA) Biomarker Activity (AID 2283041).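 On outcome: tPA level quantified by ELISA one day after compound addition.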 To be noted: primary human bronchial epithelial cells; actives raise or lower the signal. Put shortly:
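Primary human lung bronchial epithelial cultures receive test chemical; after 24 h, tPA is quantified by ELISA, and gain or loss of signal is fitted bidirectionally relative to DMSO baseline.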

Read-out in experiment [12]: Interleukin-8 (IL8), CXCL8 (gene 3576)
Briefly: BSK_CASM3C_IL8: BioMAP Diversity Plus: CASM3C Assay for Interleukin-8 (IL8) Biomarker Activity (AID 2283042).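 Further: IL-8 protein level quantified by ELISA.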 Particulars: primary human coronary artery smooth muscle cells; actives raise or lower the signal.

Read-out in experiment [13]: Human Leukocyte Antigen - DR isotype (HLADR), HLA-DRA (gene 3122)
Briefly: BSK_CASM3C_HLADR: BioMAP Diversity Plus: CASM3C Assay for Human Leukocyte Antigen - DR isotype (HLADR) Biomarker Activity (AID 2283043).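 Further: cell-surface HLA-DR protein level quantified by ELISA.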 To be noted: primary human coronary artery smooth muscle cells; actives raise or lower the signal.

Read-out in experiment [14]: Macrophage colony-stimulating factor (MCSF), CSF1 (gene 1435)
Briefly: BSK_CASM3C_MCSF: BioMAP Diversity Plus: CASM3C Assay for Macrophage colony-stimulating factor (MCSF) Biomarker Activity (AID 2283044).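 Further: M-CSF protein amount quantified by ELISA after 24 h exposure.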 Particulars: primary human coronary artery smooth muscle cells; actives raise or lower the signal.

Read-out in experiment [15]: Low-density lipoprotein receptor (LDLR), LDLR (gene 3949)
Briefly: BSK_CASM3C_LDLR: BioMAP Diversity Plus: CASM3C Assay for Low-density lipoprotein receptor (LDLR) Biomarker Activity (AID 2283045).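 Further: LDLR protein level on the cell surface quantified by ELISA.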 To be noted: primary human coronary artery smooth muscle cells; actives raise or lower the signal.

Experiment [16] is described as follows: BSK_CASM3C_Proliferation: Cell Proliferation Assessment in the BioMAP Diversity Plus: CASM3C Assay (AID 2283047).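 Further: sulforhodamine B total protein stain as relative cell number at 560 nm; sub-confluent cells exposed 48 h before staining; fitted both ways against DMSO so gain or loss of cell number.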 To be noted: primary human coronary artery smooth muscle cells.
Read-out in experiment [17]: Monokine induced gamma interferon (MIG), CXCL9 (gene 4283)
Briefly: BSK_CASM3C_MIG: BioMAP Diversity Plus: CASM3C Assay for Monokine induced gamma interferon (MIG) Biomarker Activity (AID 2283048).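 Further: MIG protein level measured by ELISA.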 To be noted: primary human coronary artery smooth muscle cells; actives raise or lower the signal.

Experiment [18] is described as follows: BSK_CASM3C_SRB: Viability Assessment in the BioMAP Diversity Plus: CASM3C Assay (AID 2283050).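 Further: total protein by SRB staining as cytotoxicity measure in parallel cultures.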 To be noted: primary human coronary artery smooth muscle cells.
Read-out in experiment [19]: Monocyte Chemoattractant Protein-1 (MCP1), CCL2 (gene 6347)
Description: BSK_CASM3C_MCP1: BioMAP Diversity Plus: CASM3C Assay for Monocyte Chemoattractant Protein-1 (MCP1) Biomarker Activity (AID 2283046).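 Further: MCP-1 level quantified by ELISA 24 h after dosing.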 Particulars: primary human coronary artery smooth muscle cells; actives raise or lower the signal.

Read-out in experiment [20]: serum amyloid A (SAA), SAA1 (gene 6288)
Briefly: BSK_CASM3C_SAA: BioMAP Diversity Plus: CASM3C Assay for serum amyloid A (SAA) Biomarker Activity (AID 2283049).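 Further: SAA protein level quantified by ELISA.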 Particulars: primary human coronary artery smooth muscle cells; actives raise or lower the signal.

Each structure is given as a SMILES string. Where “and” joins values, the source holds several entries; their conditions need not be identical. Identical values can stand only once. The source holds several records for some structures; these can differ, active in one and inactive in another. Calls of active or inactive are those of the source. How the source made its calls: active means hit-call score of the fitted dose curve at least 0.9, where 1 is the maximum; inactive means score below 0.9.

The text below walks through data of PubChem BioAssay (EPA / NIEHS).

Take `CCCCCCCCCCCCOS(=O)(=O)O`: the outcome in experiment [1], in experiment [3], in experiment [10], in experiment [12], in [13] and in [14] was inactive. Besides, the outcome in experiment [15], in experiment [16], in experiment [17] and in [18] was inactive. For the same compound, the AC50 in [2] is 26.2 µM (active); in experiment [4], 12.5 µM (active); in experiment [5] it was 26.4 µM (active); in experiment [6] it was 28.7 µM (active); in experiment [7] it was 33.3 µM (active); in [8], 31.6 µM (active). For the same compound, the AC50 in experiment [9] was 32.8 µM (active); in experiment [11], 27.5 µM (active).

As to `Cc1ccc(N=Nc2c(O)ccc3ccccc23)c(C)c1`, the outcome in experiment [1], in [5], in experiment [6], in experiment [10], in experiment [11] and in experiment [12] was inactive. Moreover, the outcome in experiment [13], in [14], in experiment [15], in experiment [19], in experiment [16] and in experiment [17] was inactive. In addition, the result in [20] and in experiment [18] was inactive. The AC50 in experiment [2] is 10 µM (active); in experiment [3] it was 9.98 µM (active); in [4], 3.88 µM (active); in experiment [7] it was 10 µM (active); in experiment [8], 10 µM (active); in experiment [9], 4.02 µM (active).

For the compound `CCCCC=O`, the result in experiment [1], in [2], in experiment [3], in experiment [4], in [5] and in experiment [6] was inactive. The outcome in experiment [7], in [8], in experiment [9], in experiment [10], in [11] and in experiment [12] was inactive. The result in [13], in [14], in experiment [15], in experiment [19], in experiment [16] and in experiment [17] was inactive. Also, the result in experiment [20] and in experiment [18] was inactive.

For the compound `O=C(CC(=O)C(F)(F)C(F)(F)C(F)(F)F)c1cccs1`, the AC50 in experiment [1] was 8.16 µM (active); in experiment [2] it was 20.4 µM (active) and 23.8 µM (active); in [3] it was 27.6 µM (active) and 31 µM (active); in experiment [5] it was 24.6 µM (active) and 42 µM (active); in experiment [7], 10.9 µM (active) and 10 µM (active); in experiment [8], 47.4 µM (active) and 46 µM (active). Also, the AC50 in experiment [9] is 45.6 µM (active); in [10], 38.1 µM (active) and 20.8 µM (active); in experiment [11], 22.3 µM (active) and 20.7 µM (active); in experiment [13] it was 47.3 µM (active) and 50.5 µM (active); in experiment [14] it was 45.2 µM (active) and 48.9 µM (active); in experiment [15], 40.2 µM (active) and 32.8 µM (active). The concentration at half-maximal activity (AC50) in [19] is 45.5 µM (active) and 45.9 µM (active); in experiment [16], 30 µM (active) and 24.6 µM (active); in experiment [17], 42 µM (active) and 50.2 µM (active); in experiment [20], 41.2 µM (active) and 43.4 µM (active); in experiment [18], 45.6 µM (active) and 44.6 µM (active). Also, the outcome in experiment [1] and in experiment [12] was inactive.

On to `CS(=O)(=O)c1ccc([C@@H](CC2CCCC2)C(=O)Nc2cnccn2)cc1Cl`, for which the outcome in [1], in experiment [2], in [3], in experiment [5], in experiment [6] and in [8] was inactive. For the same compound, the result in [9], in experiment [10], in experiment [11], in [12], in experiment [13] and in experiment [14] was inactive. Further, the outcome in experiment [15], in experiment [19], in experiment [17], in [20] and in [18] was inactive. In addition, the AC50 in [7] is 29.2 µM (active); in experiment [16], 26.9 µM (active).

Turning to `CN(Cc1cnc2nc(N)nc(N)c2n1)c1ccc(C(=O)N[C@@H](CCC(=O)O)C(=O)O)cc1`, the result in [1], in [2], in experiment [3], in experiment [5], in experiment [6] and in [7] was inactive. Further, the outcome in [8], in experiment [9], in experiment [10], in experiment [11], in experiment [12] and in experiment [13] was inactive. The result in experiment [14], in experiment [15], in experiment [19], in experiment [16], in [17] and in [20] was inactive. Further, the outcome in experiment [18] was inactive. In addition, the AC50 in experiment [7] was 2.71 µM (active).
